# PubChem BioAssay AID602481 (Broad Institute, 2012)
# Hit rate of the full screen: of about 360,000 compounds, about 340 (0.094%) were called active. This is one part of a sample in which actives are shown more often than they occur. Values without a mark were called inactive. Cut-off read from the data, not from the text of the source: active = inhibition above about 40%; inconclusive = no clear call, values can overlap the other calls; inactive = below that.
# Test system: 7,8-diaminopelargonic acid synthase BioA (Mycobacterium tuberculosis)
# Test: M. tuberculosis BioA enzyme inhibitors, primary screen, biochemical, plate reader, single point, HTS (AID 602481)
# Conditions: purified M. tuberculosis BioA enzyme, at 9.99 µM, active compounds read high
row,SMILES,inhibition
1,C[C@@H]1CN([C@H](C)CO)C(=O)c2cc(NC(=O)NC3CCCCC3)ccc2O[C@@H](C)CCCCO[C@H]1CN(C)S(C)(=O)=O,1.27%
2,CC(=O)Nc1ccccc1-c1cn(CC(=O)N2CCOCC2)nn1,-2.47%
3,CC(C)NC(=O)N1[C@@H]2CN(C(=O)C3CCCCC3)c3ccccc3[C@@H]2[C@@H]1CO,-4.4%
4,Cc1noc(C)c1NC(=O)Nc1ccc2c(c1)CC(=O)N([C@@H](C)CO)C[C@H](C)[C@H](CN(C)S(=O)(=O)c1c(C)noc1C)O2,1.52%
5,C[C@H](CO)N1C[C@H](C)[C@H](CN(C)Cc2cccc(C(=O)O)c2)Oc2ncc(-c3ccccc3F)cc2C1=O,-3.23%
6,COc1c(C=O)c(CCN(C)C(=O)c2ccc(F)cc2)cc2c1OCO2,48.4% (active)
7,C[C@H](CO)N1C[C@H](C)[C@@H](CN(C)S(=O)(=O)c2ccccc2)OCCCC[C@H](C)Oc2ccc(NC(=O)NC3CCCCC3)cc2C1=O,-0.429%
8,CCCNC(=O)Nc1ccc2c(c1)C(=O)N(C)C[C@@H](OC)[C@@H](C)CN(C)[C@@H](C)CO2,-0.7%
9,C[C@@H]1CN([C@@H](C)CO)C(=O)Cc2cc(NC(=O)C3CCCCC3)ccc2O[C@H]1CN(C)C(=O)Nc1ccccc1,0.073%
10,CCNC(=O)Nc1ccc2c(c1)C(=O)N(C)[C@@H]1CC[C@@H](CC(=O)NCCOC)O[C@@H]1CO2,0.346%
11,O=C(Cn1ncc2c3ccccc3n(Cc3ccccc3)c2c1=O)NCc1ccccn1,-3.36%
12,CO[C@@H](CN(C)S(=O)(=O)c1ccc(C)cc1)[C@@H](C)CN([C@@H](C)CO)S(=O)(=O)c1cccc(Cl)c1,-0.469%
13,CC(=O)OCC(=O)C1(O)CCC2C3CC(C)C4=CC(=O)CCC4(C)C3C(O)CC21C (stereo not drawn),-0.825%
14,CO[C@H]1CN(C)C(=O)c2ccc(NC(C)=O)cc2OC[C@@H](C)NC[C@H]1C,-1.23%
15,CCCNC(=O)C[C@@H]1CC[C@H]2[C@H](COc3ccc(NS(=O)(=O)c4ccccc4C)cc3C(=O)N2C)O1,1.74%
16,COc1ccc(NC(=O)Nc2cccc3c2O[C@H](CN(C)S(=O)(=O)c2cn(C)cn2)[C@H](C)CN([C@@H](C)CO)C3=O)cc1,1.78%
17,CCn1c(SCc2cccc(C(=O)O)c2)nnc1-c1ccc(Cl)cc1,1.6%
18,Cc1nc(=O)c(-c2ccccc2)c(C)n1-c1ccc(Br)cc1,42.7% (active)
19,O=C(Cn1cc2c(n1)CCCCC2)NCCN1CCOCC1,1.9%
20,O=C(Nc1cccc(F)c1)N1CCCCN2[C@H](CO)[C@H](c3ccc(C#CC4CC4)cc3)[C@@H]2C1,10.9%
21,CN(C)CC(=O)Nc1ccc2c(c1)[C@@H]1C[C@H](CC(=O)NCC3CC3)O[C@@H](CO)[C@@H]1O2,-1.45%
22,CO[C@@H](CN(C)C(=O)c1ccc2c(c1)OCO2)[C@@H](C)CN([C@H](C)CO)S(=O)(=O)c1ccccc1,3.78%
23,COc1ccc(S(=O)(=O)N(C)C[C@@H]2OCCCC[C@H](C)Oc3ccc(NC(=O)Nc4ccccc4)cc3C(=O)N([C@H](C)CO)C[C@H]2C)cc1,-0.37%

row,SMILES,inhibition
1,CC(C)Oc1ccc(Cc2n[nH]c(=S)n2Cc2ccccc2)cc1Cl,0.831%
2,COc1cccc(S(=O)(=O)N[C@H]2C=C[C@H](CC(=O)NCc3ccc(Cl)cc3)O[C@@H]2CO)c1,-1.44%
3,C[C@H]1CN([C@@H](C)CO)C(=O)CCCn2cc(nn2)CO[C@H]1CN(C)C(=O)Nc1cccc(C(F)(F)F)c1,-3.91%
4,O=C(c1ccccc1)N1CC[C@H]2[C@H](CO)Nc3ccc(-c4ccc(F)cc4)cc3[C@H]21,-4.36%
5,C=CCn1c(SCc2cc(C(=O)OC)c(C)o2)nnc1-c1ccncc1,5.32%
6,O=C(NCC[C@@H]1CC[C@H](NS(=O)(=O)c2cccc(F)c2)[C@H](CO)O1)c1cnccn1,2.18%
7,CC(C)NC(=O)N(C)C[C@@H]1Oc2ccc(NC(=O)CCCCCC(=O)Nc3ccccc3N)cc2C(=O)N([C@@H](C)CO)C[C@H]1C,-2.93%
8,C=CCn1c(SCc2c(C(=O)OC)sc(N)c2C(=O)OC)nnc1-c1ccc(Cl)cc1,51.8% (active)
9,O=C(Nc1cccc(Cl)c1)N1C[C@@H]2[C@H](c3ccccc31)[C@H](CO)N2Cc1ccncc1,-5.5%
10,CN1c2ccc(-c3ccccc3F)cc2[C@H]2[C@H](CCN2C(=O)Cc2ccccn2)[C@H]1CO,6.26%
11,C[C@H]1CN([C@@H](C)CO)C(=O)c2cc(Br)cnc2O[C@H]1CN(C)CC1CCCC1,-0.484%
12,CCCNC(=O)N(C)C[C@H]1Oc2ncc(C#C[C@@H](C)O)cc2C(=O)N([C@@H](C)CO)C[C@@H]1C,-0.359%
13,Cc1ccccc1S(=O)(=O)N(C)C[C@@H]1OCc2ccccc2-c2c(n(C)c3ccccc23)C(=O)N([C@H](C)CO)C[C@H]1C,-1.26%
14,O=C(CSc1nnc(-c2ccncc2)n1C1CCCCC1)Nc1ccccc1,-0.812%
15,COc1ccc(-c2ccc3c(c2)[C@@H]2[C@@H](CCN2C(=O)Cc2ccccn2)[C@H](CO)N3C)cc1,-0.705%
16,O=C(CSc1n[nH]c(-c2cccnc2)n1)Nc1ccnc2ccccc12,46% (active)
17,C[C@@H]1CCCCO[C@H](CN(C)S(=O)(=O)c2cn(C)cn2)[C@@H](C)CN([C@@H](C)CO)C(=O)c2cc(NC(=O)CCC(F)(F)F)ccc2O1,-0.672%
18,S=C1NC(c2ccccc2)=NCN1c1ccc(Br)cc1,0.0265%
19,COc1ccc(NC(=O)Nc2ccc3c(c2)[C@H]2C[C@H](CC(=O)NC4CCCCC4)O[C@H](CO)[C@H]2O3)cc1,0.43%
20,CCC(=O)N1C[C@@H](C)[C@@H](OC)CN(C)C(=O)c2ccc(NC(=O)C3CCCCC3)cc2OC[C@H]1C,-0.504%
21,CCC(=O)Nc1ccc2c(c1)C(=O)N(C)C[C@H](OC)[C@H](C)CN(C(=O)C1CCC1)[C@@H](C)CO2,1.3%
22,O=C(Cc1ccccc1)N1C[C@H]2[C@@H](c3ccccc31)[C@H](CO)N2C(=O)C1CCOCC1,-4.05%
23,CCCOc1ccc2c3c(c(=O)oc2c1OCCC)CCC3,49.3% (active)

row,SMILES,inhibition
1,CCCN1[C@H](C(=O)NCC)[C@@H](CO)[C@@H]2Cn3c(ccc(C4=CCCC4)c3=O)[C@@H]21,-0.389%
2,CC(=O)c1ccc(N2CCN(CC(O)c3ccccc3)CC2)cc1 (stereo not drawn),20.2%
3,CC(C)NC(=O)Nc1cccc2c1O[C@@H](CN(C)Cc1ccc(C(=O)O)cc1)[C@@H](C)CN([C@H](C)CO)C2=O,-3.95%
4,COc1ccc(S(=O)(=O)N2C[C@@H](O)COC[C@H]3O[C@@H](CC(=O)NCCN4CCCCC4)CC[C@@H]32)cc1,-1.77%
5,CC(=O)N(C)C[C@@H]1Oc2ncc(C#Cc3ccccn3)cc2C(=O)N([C@@H](C)CO)C[C@@H]1C,-5.71%
6,O=C(C[C@H]1C[C@H]2c3cc(NC(=O)Nc4ccc(F)cc4)ccc3O[C@H]2[C@@H](CO)O1)NCC1CC1,0.529%
7,CCC(=O)N1[C@H](CO)[C@@H]2c3ccccc3N(S(=O)(=O)c3ccccc3C)C[C@@H]21,-6.45%
8,CN1c2ccc(-c3cccc(C#N)c3)cc2[C@@H]2[C@@H](CCN2C(=O)C2CCC2)[C@@H]1CO,1.18%
9,Cc1noc(C)c1NC(=O)N(C)C[C@H]1Oc2ccc(NC(=O)Nc3ccc(C(F)(F)F)cc3)cc2CC(=O)N([C@@H](C)CO)C[C@@H]1C,-2.44%
10,CN(C)C(=O)c1cccc(-c2ccc3c(c2)[C@H]2[C@H](CCN2C(=O)c2cccnc2)[C@H](CO)N3)c1,19.8%
11,CC1CC(C)CN(C(=O)CSc2nnc(CSc3ncccn3)n2C)C1 (stereo not drawn),0.828%
12,O=C(C[C@@H]1CC[C@@H]2[C@H](COC[C@H](O)CN2S(=O)(=O)c2ccc(Oc3ccccc3)cc2)O1)NCCN1CCCCC1,9.19%
13,Cc1ccc(S(=O)(=O)N(C)C[C@@H]2Oc3ccc(NS(=O)(=O)c4ccc(F)cc4)cc3CC(=O)N([C@@H](C)CO)C[C@H]2C)cc1,2.21%
14,CC(C)NC(=O)N1CCCCN2[C@@H](CO)[C@@H](c3ccc(C#C[C@@H](C)O)cc3)[C@@H]2C1,2.83%
15,CN1CCC(=NNC(=O)c2ccc(N(Cc3ccc(Cl)cc3)S(C)(=O)=O)cc2)CC1,-0.516%
16,Cc1ccc(S(=O)(=O)N(C)C[C@@H]2Oc3c(NC(=O)C4CC4)cccc3C(=O)N([C@H](C)CO)C[C@@H]2C)cc1,-0.903%
17,Cc1c2cnn(CC(=O)NCc3ccccn3)c(=O)c2c(C)n1Cc1ccc(Cl)cc1,86.8% (active)
18,O=C(C[C@H]1C[C@@H]2c3cc(NC(=O)CC4CC4)ccc3O[C@@H]2[C@@H](CO)O1)NCc1cc(F)ccc1F,-0.019%
19,O=C(CN1CCOCC1)N1CCCCN2[C@H](CO)[C@H](c3ccc(Br)cc3)[C@H]2C1,4.49%
20,CC(=O)CSc1nnc(CSc2ncccn2)n1C1CCCCC1,43.5% (active)
21,CCOC(=O)N1CCN(Cc2nc3c(c(=O)n(C)c(=O)n3C)n2Cc2ccccc2)CC1,4.21%
22,C=C(C)CSc1nc(N)c2c3c(sc2n1)CCC3,54.5% (active)
